JMJD2A Tudor inh: JMJD2A Tudor domain (human) inhibition; 390,000 compounds, 4.4% hits; O75164; AlphaScreen JMJD2A-Tudor / H3K4me3 peptide binding; Potency, µM (series often up to 114 µM), for the others: at the top dose activity change, negative = inhibition, actives largely listed as inhibitors; note: % is set by controls: 0 for no effect and ±100 for the full control effect; nearly all actives have a fitted effect of over 50% in size
HP1b chromo inh: HP1-beta chromodomain-methylated histone interaction inhibition. AlphaScreen HP1-beta / biotin-H3K9me3 peptide binding. 390,000 compounds, 0.56% hits. Potency, µM (titrated, usually from 114 µM), inactives show top-dose activity change, negative = inhibition, usual class: inhibitors. P83916; note: nearly all actives have a fitted effect of over 70% in size
Target sequence (P83916 whole entry, looked up): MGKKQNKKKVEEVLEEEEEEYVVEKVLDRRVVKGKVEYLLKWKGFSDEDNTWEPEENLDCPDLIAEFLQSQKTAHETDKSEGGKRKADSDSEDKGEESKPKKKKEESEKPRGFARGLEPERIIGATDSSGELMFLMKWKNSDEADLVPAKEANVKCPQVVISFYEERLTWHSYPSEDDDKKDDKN
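Compound inhibition of the preformed complex between 50 nM HP1-beta and 50 nM biotinylated H3K9me3 peptide was read by AlphaScreen. Buffer was PBS pH 7.4 with 0.01% Tween-20. Incubations ran 30 min at room temperature, with 10 ug/mL donor/acceptor beads.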
BAZ2B inh: BAZ2B (human) inhibition; Potency, µM (series often up to 114 µM), inactives show top-dose activity change, negative = inhibition, usual class: inhibitors; AID 504333; 360,000 compounds, 4.4% hits; AlphaScreen BAZ2B-H3K14Ac peptide displacement; Q9UIF8; note: % is set by controls: 0 for no effect and ±100 for the full control effect; nearly all actives have a fitted effect of over 60% in size
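BAZ2B 50 nM plus b-H3(5-23)K14Ac 50 nM, PBS pH 7.4/0.01% Tween-20, 30 min RT; compound added (max 110 uM), 30 min RT; streptavidin donor/Ni-chelate acceptor beads 10 ug/mL final, 20 min dark; AlphaScreen read.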
Sfp PPTase inh: blocks B. subtilis Sfp PPTase activity; 310,000 compounds, 3.5% hits; Biochemical Sfp PPTase activity, qHTS; Potency, µM, inactives show largest response in the series, negative = inhibition, usual class: inhibitors;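 note: the enzyme is Sfp with the accession as filed and its product quenches rhodamine fluorescence; 0% = enzyme reaction without inhibitor and -100% = no enzyme wells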
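Reaction rates are the 30-min fluorescence difference (ex 525, em 598 nm) in wells containing 15 nM Sfp, 5 uM rhodamine-CoA and 12.5 uM BHQ-2-YbbR at pH 7.6 with 10 mM MgCl2.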
PLK1 PBD block: PLK1 (human) polo-box domain binding inhibition | Plk1 PBD binding of FITC phosphopeptide, fluorescence polarization | Potency, µM, for inactives: max response, negative = inhibition, actives largely listed as inhibitors | 360,000 compounds, 2.8% hits | AID 720504; note: series mostly up to about 57 µM; % is set by controls: 0 for no effect and ±100 for the full control effect; nearly all actives have a fitted effect of over 65% in size
G9a block: G9a (human) methyltransferase inhibition. G9a H3K9 monomethylation, AlphaScreen, 2 h. Potency, µM (highest dose often 102 µM), without a hit: top-dose activity, negative = inhibition, actives largely listed as inhibitors. AID 504332. 350,000 compounds, 8.8% hits; note: % is set by controls: 0 for no effect and ±100 for the full control effect; nearly all actives have a fitted effect of over 75% in size
Target sequence (Q96KQ7 913-1193 limits assumed): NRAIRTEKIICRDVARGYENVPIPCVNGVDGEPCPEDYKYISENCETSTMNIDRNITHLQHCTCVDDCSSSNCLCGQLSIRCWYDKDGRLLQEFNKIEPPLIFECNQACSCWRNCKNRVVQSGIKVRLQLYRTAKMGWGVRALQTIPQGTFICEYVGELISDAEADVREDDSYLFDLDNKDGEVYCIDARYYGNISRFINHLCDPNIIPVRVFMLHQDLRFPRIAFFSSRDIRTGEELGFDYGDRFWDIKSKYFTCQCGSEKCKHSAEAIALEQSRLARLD
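Signal arises when biotinylated H3K9 peptide, once monomethylated, bridges streptavidin donor and antibody-captured acceptor beads. Enzyme at 20 nM was preincubated 15 min with test compounds; peptide 500 nM and SAM 20 uM then reacted for 2 h.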
* hit, by the source's call; ? = inconclusive; / = no result given; [ ] = remark or other dose. The list is not random: actives were taken first. Their share in the collection is about 12%. Calls come from the whole dose curve; as a rule, active = well fitted curve in the direction sought with a large enough effect; inconclusive = small, poorly fitted or top-dose-only effect, or another doubt; inactive = no such curve, though single readings can be large; an effect the other way counts as inactive or inconclusive. Potency is the fitted concentration of half-maximal effect.

SMILES	JMJD2A Tudor inh	HP1b chromo inh	BAZ2B inh	Sfp PPTase inh	PLK1 PBD block	G9a block
CCN1CCN(S(=O)(=O)c2ccc(Cl)c(C(=O)N(CC)Cc3ccccc3)c2)CC1	-21%	11%	-29%	/	2%	14µM*
O=C(COC(=O)c1sc2ccccc2c1Cl)NC1CCCCC1	1%	23%	-2%	?	3%	-13%[59 µM]
CCCNS(=O)(=O)c1ccc(NC(=O)c2ccccn2)cc1	20µM*	16%	0%	-5%	3%	-7%
CCOc1ccc(CN2C(=O)c3ccccc3Sc3ccc(C(=O)NC4CCC(C)CC4)cc32)cc1 (stereo unspecified)	-24%	15%	/	/	/	-40%[59 µM]
O=C(Cc1ccccc1)Nc1nc(-c2cccs2)cs1	-4%	30%	11%	-6%	-6%	?
O=C(c1ccc(=O)oc1)N1CCCc2ccccc21	50µM*	-49%	45µM*	?	?	?
CCOc1ccc(NC(=O)CSC2=Nc3ccccc3C3=NC(Cc4ccccc4)C(=O)N23)cc1 (stereo unspecified)	-24%	2%	-7%	/	/	3%[59 µM]
Cn1c(CN2CCCC2)c(C#N)c2ccccc21	-11%	59%	-9%	3%	-7%	?
c1ccc(CCn2nnnc2CN2CCCc3ccccc32)cc1	-22%[11.4 µM]	-21%	-35%	4%	13µM*	?
COc1ccc(C2c3c(oc4ccccc4c3=O)C(=O)N2CCCN2CCOCC2)cc1 (stereo unspecified)	-3%	25%	/	/	?	/
O=C(Cc1cccs1)N/N=C/C=C/c1ccco1	?	28µM*	45µM*	?	?	40µM*
C=CCC(C)(O)c1cccs1 (stereo unspecified)	/	/	/	9%	/	/
O=C(CNCc1cccs1)Nc1ccc(N2CCCCCC2)cc1	22µM*	25µM*	22µM*	-59%	-6%	8.9µM*
Oc1ccc(O)c(Cc2nc3ccccc3[nH]2)c1	10µM*	?	-34%	35µM*	-17%	3.2µM*
O=C(Nc1cccc2ccccc12)c1ccccc1	-2%	17%	-1%	15%	-1%	17%
CC(C)c1ccc2oc(-c3ccc(NC(=O)c4ncn[nH]4)cc3)nc2c1	40µM*	12%	35µM*	15%	-8%	5%[12.7 µM]
COc1cc2c(cc1OC)CN(Cc1ccc(OC)c(C)c1OC)CC2	1.6µM*	-56%	50µM*	0%	-4%	?
O=C(N/N=C(\Cc1ncc[nH]1)c1ccccc1)c1ccncc1	40µM*	47%	8.9µM*	-12%	-17%	-23%
COc1ccccc1C(=O)Nc1ccc(S(=O)(=O)N2CCCCC2)cc1	1%	-19%	5%	11%	1%	?
CCC12CN3CCN(CC(C3)/C1=N\NC(=O)c1ccc(F)cc1)C2	?	-15%	-11%	-9%	21µM*	31%[59 µM]
Cc1cc2nc(SCCOC(=O)Nc3ccc(Cl)cc3)nc(C)c2cc1C	-16%	22%	-39%	17%	-7%	2µM*
Cc1ccc(NC2=C/C(=N/S(=O)(=O)c3cccs3)c3ccccc3C2=O)cc1	-28%[57.1 µM]	?	?	-1%	-6%	2.8µM*
CCCOc1ccc(NC(=O)CC2C(=O)N(c3ccc(C)cc3)C(=O)N2C2CCCC2)cc1 (stereo unspecified)	-12%	17%	-11%	/	/	-1%[59 µM]
COCCNC(C)C(=O)Nc1ccc(Br)cc1 (stereo unspecified)	4µM*	-35%	50µM*	-26%	-6%	11µM*
CCS(=O)(=O)Nc1cccc(C2=NN(S(=O)(=O)c3ccc(C)cc3)C(c3ccco3)C2)c1 (stereo unspecified)	?	23%	/	50µM*	-15%	?
SMILES	JMJD2A Tudor inh	HP1b chromo inh	BAZ2B inh	Sfp PPTase inh	PLK1 PBD block	G9a block
CC(C)c1nn2c(=O)cc(COC(=O)c3ccccc3NC(=O)c3cccs3)nc2s1	4%	45%	-2%	/	/	-3%[12.7 µM]
Cc1cc(SCC(=O)c2ccc3c(c2)OCO3)nc2ccccc12	-4%	54%	9%	?	-14%	?
COc1cccc(/C=C2\SC(=S)N(N3CCOCC3)C2=O)c1OC	?	?	18µM*	-20%	-3%	?
COC(=O)c1ccc(NC(=O)C(=O)c2cn(CC(=O)N3CCOCC3)c3ccccc23)cc1	-5%	12%[57 µM]	-4%	-2%	-12%	46%
Cc1ccc(Cn2nnnc2CN2CCC(NC(=O)C(C)(C)C)CC2)cc1	-36%	28%	-17%	-5%	-15%	-4%[12.7 µM]
O=C(Oc1ccccc1)N1CCC[C@@]2(CCN(c3ccccc3)C2)C1	/	/	/	-2%	/	5%[12.7 µM]
CN(C)/C=C1\C(=O)Oc2ccccc2C1=O	-18%	27%	/	/	-14%	/
CC(C)=CCC1=C(OCC(=O)O)C(=O)c2ccccc2C1=O	-31%	9%	-29%	?	30µM*	?
Cn1ccnc1/C(=N\NC(=O)c1ccc(O)cc1)c1cccc([N+](=O)[O-])c1	-8%	40%	-20%	-13%	-3%	5%
C/C(=N\Nc1nccnc1Cl)c1ccc(O)cc1	-14%	15%	3%	?	1%	35%
COc1ccc(NC(=O)c2sc3nc(C)c(C(=O)Nc4ccc(C)cc4C)c(-c4ccc(C)o4)c3c2N)cc1	-7%	26%	-12%	/	/	?
Fc1ccccc1NC(=S)Nn1cnnc1	50µM*	-21%	-24%	18µM*	6.7µM*	4µM*
CCC1=C2CC[C@H]3C(=O)N(CC(=O)OC)C(=O)[C@H]3[C@H]2[C@@]2(C)C(=O)N(CC3CC3)C(=O)N2C1=O	/	/	/	50µM*	/	/
Cc1nnc(N2C(=O)c3oc4ccccc4c(=O)c3C2c2ccco2)s1 (stereo unspecified)	-30%	25%	-13%	?	-20%	20µM*
CCn1c(C)cc(=S)c2ccccc21	-26%[57.1 µM]	20%	-31%	?	-8%	3.2µM*
COc1ccc(NC(=O)/C(Cl)=C(/Cl)S(=O)(=O)Cc2ccccc2)cn1	-20%	37%	-2%	-14%	5.3µM*	?

Screens as filed in PubChem BioAssay.
